Source: PubChem BioAssay (several laboratories)
The list is not random: actives were taken first. Their share in the collection is about 3.8%.
tim23-1 inh: growth inhibitors of tim23-1 mutant yeast; 330,000 compounds, 1.3% hits; S. cerevisiae tim23-1 growth, BacTiter-Glo luminescence, 24 h; inhibition, % at 20 µM;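 active = growth inhibition of the mutant yeast at or above 50%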;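 also: temperature-sensitive mutant grown at 25 °C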
TIM10 inh: TIM10 yeast growth inhibition; S. cerevisiae TIM10 strain growth, BacTiter-Glo luminescence, 24 h; inhibition, % at 10 µM; 330,000 compounds, 1.4% hits; AID 463195;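 active = inhibition of 40% or more at the single tested concentration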;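 also: wild-type TIM10 isogenic control strain grown at permissive 25 °C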
CR mimetic SO: lowers age-related superoxide in aged yeast cells. 330,000 compounds, 0.18% hits. AID 2690. S. cerevisiae aged cells, superoxide DHE fluorescence; stronger effect = lower value. superoxide response (% of plate mean), % at 10 µM;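 active = superoxide response under a set limit, about three screen SD below normal, cut at about 65% in these data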;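 also: yeast aged for seven days with compound at 30 °C before DHE staining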
tim10-1 inh: tim10-1 yeast growth inhibition; AID 463190; 330,000 compounds, 2.2% hits; S. cerevisiae tim10-1 ts strain growth, BacTiter-Glo, 24 h; inhibition, % at 20 µM;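 active = inhibition of at least 40%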;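 also: mutant grown at 25 °C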
NLRP3 yeast inh: blocks the NALP3 inflammasome reconstituted in yeast | Yeast reconstituted NLRP3/ASC/caspase-1, beta-gal luminescence, 24 h | inhibition, % at 10 µM | 330,000 compounds, 0.39% hits;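 active = inhibition of 50% or more; inactive = inhibition below 50%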
tim10-1 confirm: confirmation of tim10-1 mutant yeast growth inhibitors | shares compounds with tim10-1 inh | S. cerevisiae tim10-1 ts strain growth, BacTiter-Glo, 24 h | inhibition, % at 20 µM | 7,400 compounds, 56% hits | AID 463213;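 active = inhibition of yeast growth at or above a set limit in either of two repeat tests at 20 µM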;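 also: tim10-1 mutant grown at permissive 25 °C to find synthetic lethal compounds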
tim10 confirm: confirmation of TIM10 yeast growth inhibitors. shares compounds with TIM10 inh. S. cerevisiae tim10 strain growth, BacTiter-Glo luminescence, 24 h. inhibition, % at 10 µM. 4,600 compounds, 63% hits;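 active = inhibition of yeast growth at or above a set limit in either of two replicates at 10 µM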; also: this counterscreen used the strain with wild-type TIM10
tim23-1 confirm: tim23-1 yeast growth inhibition, confirmed | 4,400 compounds, 83% hits | AID 463218 | shares compounds with tim23-1 inh | S. cerevisiae tim23-1 growth, BacTiter-Glo luminescence, 24 h | inhibition, % at 20 µM;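 active = inhibition above about 39% in either of two replicate wells at 20 µM, limit read from the data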;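 also: temperature-sensitive tim23-1 mutant grown at 25 °C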
Numbers stand for hits; - = inactive; . = not tested or not shown.

SMILES	tim23-1 inh	TIM10 inh	CR mimetic SO	tim10-1 inh	NLRP3 yeast inh	tim10-1 confirm	tim10 confirm	tim23-1 confirm
C#Cc1cccc(NC(=O)c2ccc(Cl)cc2Cl)c1	68	59	-	53	-	43	52	61
Cc1cc(C)c(NC(=O)Cn2nnc(C(=O)NCc3ccc4c(c3)OCO4)c2N)c(C)c1	-	-	-	-	-	.	.	.
CCN(CC)CCNc1c2c(c(C#N)c3nc4ccccc4n13)CCCC2	57	60	-	68	-	56	53	67
Fc1cnc(N/N=C/c2ccc(-c3ccc(Br)cc3)o2)nc1N1CCOCC1	51	-	-	43	-	-	.	-
CCOCCCNC(=O)/C(C#N)=C/c1ccc(Cl)c([N+](=O)[O-])c1	86.1	65.9	-	47.3	-	72.8	81.9	88.2
CC(=O)Nn1cnc2c(c1=O)C1(CCCC1)Cc1ccccc1-2	-	-	-	-	-	.	.	.
COc1cccc(C(=O)CC(C#N)c2ccc(F)cc2)c1 (configuration not stated)	-	-	-	-	-	.	.	.
CS(=O)(=O)N(CC(=O)N1CCc2ccccc2C1)Cc1ccccc1	-	-	-	-	-	.	.	.
COC(=O)c1ccccc1NC1=C/C(=N\S(=O)(=O)c2cccs2)c2ccccc2C1=O	55.8	41.0	-	45.6	-	41.1	-	39.8
CCN1C(=O)C(CC(=O)Nc2ccc(OC)cc2)N(Cc2ccc(OC)c(OC)c2)C1=S (configuration not stated)	-	-	-	-	-	.	.	.
COc1ccccc1-c1cc(C(=O)N/N=C/c2ccc(C)s2)c2ccccc2n1	61.2	-	-	41.9	-	-	.	65.0
N#Cc1cn(-c2ccccc2)nc1-c1ccc2c(c1)OCCO2	-	-	-	-	-	.	.	.
O=C(COC(=O)C12CC3CC(CC(C3)C1)C2)Nc1ccc(OC(F)F)cc1	59	57	-	44	-	-	46	62
CC(=O)C[C@@H](O)CC(=O)[C@@H]1OC(=O)CCCCCCc2ccccc21	-	-	-	-	-	.	.	.
CCOC(=O)c1cnc2c(OC)cccc2c1N1CC(C)CC(C)C1 (configuration not stated)	71	-	-	42	-	35	.	51
COc1ccc(OCc2nc3ccccc3[nH]2)cc1	-	-	-	-	-	.	.	.
CN(c1ccc(O)cc1)c1nc(-c2cccs2)cs1	72	64	-	49	-	44	57	52
Cc1ccc(C(=O)OCC(=O)c2c[nH]c3ccccc23)cc1	-	-	-	-	-	.	.	.
O=C(COc1ccc(/C=N/NS(=O)(=O)c2ccccc2)cc1)NCc1ccccc1	-	-	-	-	-	.	.	.
O=[N+]([O-])c1cccc(-c2csc(Nc3ccccc3)n2)c1	85.6	64.3	-	50.4	-	59.0	65.5	67.2
CCC1CCCCN1C(=O)CCc1nnc(Cc2cc(OC)ccc2OC)o1 (configuration not stated)	-	-	-	-	-	.	.	.
Cc1nnc(C)n1/N=C/c1cc(Br)cc(Br)c1O	62.5	62.8	-	56.2	-	32.4	-	85.2
Cc1nnc(C)n1/N=C/c1cc(Br)ccc1O	-	-	-	-	-	.	.	.
CCOc1ccccc1N(CC)C(=O)c1nn(C)c2c1CSc1ccccc1-2	-	-	-	-	-	.	.	.
Cc1ccccc1NC(=S)N(Cc1cccs1)C1CCCC1	-	-	-	-	-	.	.	.
SMILES	tim23-1 inh	TIM10 inh	CR mimetic SO	tim10-1 inh	NLRP3 yeast inh	tim10-1 confirm	tim10 confirm	tim23-1 confirm
O=[N+]([O-])c1ccc2[nH]c3c(c2c1)CCCC3	66	-	-	65	-	57	.	66
O=C(COC(=O)C1CC(O)CN1S(=O)(=O)c1ccccc1[N+](=O)[O-])c1ccc[nH]1 (configuration not stated)	-	-	-	-	-	.	.	.
Cc1ccc(Cl)c2sc(NC(=O)C3=COCCO3)nc12	72	42	-	61	-	51	41	54
CC(=O)/C=C/c1ccc2ccccc2n1	71	59	-	65	-	65	60	82
O=C(OCn1ncc(Cl)c(Cl)c1=O)c1cccc(C(F)(F)F)c1	74	53	-	72	-	72	39	72
O=C(/C=C/c1c(F)cccc1Cl)Nc1ncccn1	-	-	-	-	-	.	.	.
CCc1cccc2cc3c(N)c(C(=O)Nc4ccc(S(=O)(=O)N5CCCC5)cc4)sc3nc12	.	.	-	.	.	.	.	.
O=C(Nc1ccc(Nc2ccccc2)cc1)c1ccc(Cl)cc1Cl	-	-	-	-	-	.	.	.
Cc1ccccc1-c1nc(CS(=O)(=O)CC(=O)NCCCN2CCN(C)CC2)c(C)o1	-	-	-	-	-	.	.	.
O=C(c1ccc(-c2ccc(Cl)cc2)o1)N1CCN(c2ccc([N+](=O)[O-])cc2Cl)CC1	-	-	-	-	-	.	.	.
O=S(=O)(NC12CC3CC(CC(C3)C1)C2)c1ccc(F)cc1	55.0	-	-	47.8	-	29.9	.	48.8
COc1cc(OC)c(C(=O)/C=C/c2ccccc2)c(O)c1O	58.3	-	-	50.8	-	32.4	.	62.9
CN(C)c1cccc(C(=O)OCC(=O)N(C)c2ccccc2)c1	52	-	-	48	-	48	.	50
O=C(C[n+]1ccccc1)N/N=C/c1ccccc1C(F)(F)F	-	-	-	-	-	.	.	.
CCOc1ccc(/C=N/NC(=O)c2[nH]ncc2Br)c(O)c1	78	59	-	52	-	30	37	78
Cc1ccc(C(=O)OCC(=O)N(C)c2ccccc2)cc1C	53	-	-	41	-	38	.	-
Cc1ccc(OCC(O)CNC(C)c2ccccc2)cc1C (configuration not stated)	-	-	-	-	-	.	.	.
CC1CC(C)CN(C(=O)c2ccc(-c3ccc([N+](=O)[O-])cc3)o2)C1 (configuration not stated)	63	56	-	69	-	-	58	46
C=CCSc1n[nH]c(-c2ccc(OCCCC)cc2)n1	72	56	-	41	-	-	48	67
O=[N+]([O-])c1ccc(N2CCc3ccccc3C2)nc1	63	-	-	66	-	64	.	-
N/C(=N\OC(=O)c1ccccc1Cl)c1cccnc1	-	-	-	-	-	.	.	.
COc1ccc([N+](=O)[O-])c(S(=O)(=O)c2ccccc2)n1	77	-	-	50	-	46	.	47
CC(=O)Nc1ccc(N2CCCCC2)c(C(=O)Nc2cccc(C)c2)c1	54.3	-	-	42.7	-	56.9	.	49.6
COc1ccc(/C=C/C(=O)c2c(O)ccc3c(C)cc(=O)oc23)cc1	50	55	-	51	-	47	57	60
